In the supplement of paper PMC6279402:
Where a name gives a salt, the structure may show the parent alone. ± gives the standard deviation of the averaged measurements.

System: A549
Test: relative viability (normalised to negative control = 1, bortezomib = 0) (fraction); higher = less cytotoxic
Settings: inflammatory serum-free RHB-A with cytokines + LPS, 5 d + 24 h CellTiter-Blue
[1] = compound 30 nM, GSK126 pretreatment: 5 uM GSK126
[2] = compound 30 nM, GSK126 pretreatment: none (vehicle)
[3] = compound 300 nM, GSK126 pretreatment: 5 uM GSK126
[4] = compound 300 nM, GSK126 pretreatment: none (vehicle)

| Compound | relative viability [1] | relative viability [2] | relative viability [3] | relative viability [4] |
| --- | --- | --- | --- | --- |
| CO[C@H]1C[C@@H]2CC[C@@H](C)[C@@](O)(O2)C(=O)C(=O)N2CCCC[C@H]2C(=O)O[C@H]([C@H](C)C[C@@H]2CC[C@@H](OCCO)[C@H](OC)C2)CC(=O)[C@H](C)/C=C(\C)[C@@H](O)[C@@H](OC)C(=O)[C@H](C)C[C@H](C)/C=C/C=C/C=C/1C [Everolimus; Everolimus(RAD001)] | 0.647 ± 0.072 | 0.615 ± 0.033 | 0.562 ± 0.068 | 0.582 ± 0.063 |
| CC[C@H](Nc1ncnc2nc[nH]c12)c1nc2cccc(F)c2c(=O)n1-c1ccccc1 | 0.899 ± 0.11 | 0.876 ± 0.1 | 0.878 ± 0.08 | 0.852 ± 0.035 |
| C=CC(=O)Nc1cc2c(Nc3ccc(F)c(Cl)c3)ncnc2cc1OCCCN1CCOCC1 [CI-1033(Canertinib)] | 0.602 ± 0.014 | 0.595 ± 0.017 | 0.483 ± 0.028 | 0.502 ± 0.028 |
| COC(=O)Nc1ccc(-c2nc(N3CCOCC3)c3cnn(C4CCN(Cc5cccnc5)CC4)c3n2)cc1 | 0.851 ± 0.12 | 0.869 ± 0.13 | 0.847 ± 0.061 | 0.832 ± 0.097 |
| O=c1cc(-c2cccc3c2Sc2ccccc2S3)oc(N2CCOCC2)c1 | 0.781 ± 0.04 | 0.845 ± 0.035 | 0.833 ± 0.044 | 0.875 ± 0.069 |
| O=C1NC(=O)/C(=C/c2ccc3nccc(-c4ccncc4)c3c2)S1 | 0.83 ± 0.1 | 0.85 ± 0.088 | 0.747 ± 0.067 | 0.72 ± 0.029 |
| Cc1ccc(C(=O)Nc2cccc(C(F)(F)F)c2)cc1Nc1nc(-c2cccnc2)nc2c1cnn2C | 0.992 ± 0.12 | 0.959 ± 0.17 | 1.01 ± 0.13 | 1.06 ± 0.15 |
| Clc1ccc(C(c2ccccc2Cl)C(Cl)Cl)cc1 (configuration not stated) | 0.827 ± 0.1 | 0.804 ± 0.093 | 0.832 ± 0.16 | 0.983 ± 0.12 |
| CC(C)C[C@H](NC(=O)[C@H](CCc1ccccc1)NC(=O)CN1CCOCC1)C(=O)N[C@@H](Cc1ccccc1)C(=O)N[C@@H](CC(C)C)C(=O)[C@@]1(C)CO1 [Carfilzomib] | -0.00043 ± 0.0042 | 0.0294 ± 0.0064 | -0.00389 ± 0.00043 | -0.00499 ± 0.0011 |
| O=c1cc(N2CCOCC2)oc2c(-c3cccc4c3sc3ccccc34)cccc12 | 0.877 ± 0.026 | 0.869 ± 0.057 | 0.922 ± 0.055 | 0.919 ± 0.072 |
| O=C1NC(=O)/C(=C/c2ccc3c(c2)OC(F)(F)O3)S1 | 0.939 ± 0.15 | 0.969 ± 0.17 | 1.01 ± 0.14 | 0.968 ± 0.092 |
| CO[C@@]12[C@H](COC(N)=O)C3=C(C(=O)C(C)=C(N)C3=O)N1C[C@@H]1N[C@@H]12 [Mitomycin; Mitomycin C] | 0.827 ± 0.16 | 0.845 ± 0.092 | 0.58 ± 0.1 | 0.47 ± 0.05 |
| O=P(O)(O)C(O)(Cn1ccnc1)P(=O)(O)O [Zoledronic acid; Zolendronic acid] | 0.936 ± 0.023 | 0.924 ± 0.15 | 1.09 ± 0.12 | 1.08 ± 0.051 |
| COc1cc([C@@H]2c3cc4c(cc3[C@@H](O[C@@H]3O[C@@H]5CO[C@@H](C)O[C@H]5[C@H](O)[C@H]3O)[C@H]3COC(=O)[C@H]23)OCO4)cc(OC)c1O [Etoposide] | 0.938 ± 0.081 | 0.935 ± 0.037 | 0.985 ± 0.046 | 0.845 ± 0.047 |
| Cc1cc(Nc2nc(N[C@@H](C)c3ncc(F)cn3)ncc2Cl)[nH]n1 | 0.912 ± 0.1 | 0.872 ± 0.08 | 1.15 ± 0.076 | 1.13 ± 0.017 |
| COc1ccc(-c2ccc3c(N4CCOC[C@@H]4C)nc(N4CCOC[C@@H]4C)nc3n2)cc1CO | 0.392 ± 0.011 | 0.396 ± 0.016 | 0.191 ± 0.054 | 0.197 ± 0.015 |
| O=C(Cc1ccc(-c2ccc(OCCN3CCOCC3)cc2)cn1)NCc1ccccc1 | 0.319 ± 0.065 | 0.211 ± 0.026 | 0.388 ± 0.049 | 0.248 ± 0.05 |
| CCCS(=O)(=O)Nc1ccc(F)c(C(=O)c2c[nH]c3ncc(Cl)cc23)c1F | 0.771 ± 0.062 | 0.725 ± 0.028 | 0.851 ± 0.19 | 1.02 ± 0.074 |
| S=C(NCc1ccc2c(c1)OCO2)N1CCN(c2ncnc3c2oc2ccccc23)CC1 [Amuvatinib (MP-470); MP-470] | 0.861 ± 0.067 | 0.848 ± 0.057 | 0.917 ± 0.15 | 1.07 ± 0.072 |

| Compound | relative viability [1] | relative viability [2] | relative viability [3] | relative viability [4] |
| --- | --- | --- | --- | --- |
| Cc1ncc(-c2ccnc(Nc3ccc(S(C)(=O)=O)cc3)n2)n1C(C)C | 0.867 ± 0.072 | 0.854 ± 0.011 | 0.675 ± 0.062 | 0.69 ± 0.03 |
| COc1ccc2c3n(c(=NC(=O)c4cccnc4)nc2c1OC)CCN3 | 0.7 ± 0.049 | 0.75 ± 0.044 | 0.578 ± 0.14 | 0.735 ± 0.031 |
| COc1cc(Nc2ncc3c(n2)-c2ccc(Cl)cc2C(c2c(F)cccc2OC)=NC3)ccc1C(=O)O | 0.804 ± 0.087 | 0.821 ± 0.044 | 0.523 ± 0.11 | 0.381 ± 0.048 |
| Cc1cnc(NC(=O)Nc2cc(Br)c(C)cc2OC[C@@H]2CNCCO2)cn1 | 0.539 ± 0.03 | 0.607 ± 0.081 | 0.414 ± 0.05 | 0.338 ± 0.028 |
| O=C(CCCCCCC(=O)Nc1ccccc1)NO [Vorinostat; SAHA] | 0.83 ± 0.15 | 0.868 ± 0.073 | 0.891 ± 0.17 | 1 ± 0.19 |
| Cc1nc(N)sc1-c1ccnc(Nc2ccc(N3CCOCC3)cc2)n1 | 0.898 ± 0.061 | 0.913 ± 0.011 | 0.797 ± 0.1 | 0.72 ± 0.083 |
| CC(C)(C)Cn1c(N)nc2ccc(-c3[nH]c(C(C)(C)C)nc3-c3ccc(F)cc3)nc21 | 1.11 ± 0.14 | 0.933 ± 0.21 | 1.25 ± 0.16 | 1.15 ± 0.18 |
| C=CC(=O)Nc1cccc(Oc2nc(Nc3ccc(N4CCN(C)CC4)cc3)ncc2Cl)c1 | 0.802 ± 0.067 | 0.82 ± 0.095 | 0.132 ± 0.07 | 0.0677 ± 0.014 |
| CCCCC(=O)OCC(=O)[C@]1(O)Cc2c(O)c3c(c(O)c2[C@@H](O[C@H]2C[C@H](NC(=O)C(F)(F)F)[C@H](O)[C@H](C)O2)C1)C(=O)c1c(OC)cccc1C3=O [Valrubicin] | 0.989 ± 0.055 | 1.01 ± 0.042 | 0.899 ± 0.027 | 0.879 ± 0.041 |
| CNC(=O)CN1CCC(Oc2cc3c(Nc4cccc(Cl)c4F)ncnc3cc2OC)CC1 | 0.536 ± 0.14 | 0.525 ± 0.058 | 0.346 ± 0.075 | 0.375 ± 0.024 |
| Clc1ccc(Nc2nnc(Cc3ccncc3)c3ccccc23)cc1 [Vatalanib] | 0.822 ± 0.036 | 0.791 ± 0.044 | 0.84 ± 0.074 | 0.874 ± 0.05 |
| CN(C)c1ccc(-c2nc3ncc(Cl)c(N4CCN(CC(=O)Nc5nccs5)CC4)c3[nH]2)cc1 | 0.997 ± 0.11 | 0.983 ± 0.091 | 1.1 ± 0.097 | 1.07 ± 0.066 |
| CNC(=O)c1ccc(C)c(-n2c(C)cc(OCc3ccc(F)cc3F)c(Br)c2=O)c1 | 1.15 ± 0.17 | 0.936 ± 0.17 | 1.29 ± 0.13 | 0.974 ± 0.085 |
| CNC(=O)c1cc(Oc2ccc(NC(=O)Nc3cc(C(C)(C)C)nn3-c3ccc4ncccc4c3)c(F)c2)ccn1 [DCC-2036 (Rebastinib)] | 1.37 ± 0.1 | 1.35 ± 0.12 | 1.48 ± 0.067 | 1.57 ± 0.06 |
| N#Cc1ccc(C(c2ccc(C#N)cc2)n2cncn2)cc1 [Letrozole] | 0.756 ± 0.011 | 0.7993 ± 0.0055 | 0.832 ± 0.063 | 0.932 ± 0.037 |
| Cc1cc(C(=O)NOCCO)c(Nc2ccc(I)cc2F)n(C)c1=O | 0.137 ± 0.0076 | 0.158 ± 0.004 | 0.0557 ± 0.021 | 0.0366 ± 0.01 |
| C/C(=C\c1csc(C)n1)[C@@H]1C[C@@H]2O[C@]2(C)CCC[C@H](C)[C@H](O)[C@@H](C)C(=O)C(C)(C)[C@@H](O)CC(=O)N1 [Ixabepilone] | 0.464 ± 0.084 | 0.269 ± 0.068 | 0.386 ± 0.016 | 0.288 ± 0.043 |
| CCc1c2c(nc3ccc(OC(=O)N4CCC(N5CCCCC5)CC4)cc13)-c1cc3c(c(=O)n1C2)COC(=O)[C@]3(O)CC [Irinotecan HCl; Irinotecan hydrochloride] | 0.898 ± 0.038 | 0.895 ± 0.018 | 0.931 ± 0.037 | 0.917 ± 0.031 |
| CO[C@H]1C[C@@H]2CC[C@@H](C)[C@@](O)(O2)C(=O)C(=O)N2CCCC[C@H]2C(=O)O[C@H]([C@H](C)C[C@@H]2CC[C@@H](OP(C)(C)=O)[C@H](OC)C2)CC(=O)[C@H](C)/C=C(\C)[C@@H](O)[C@@H](OC)C(=O)[C@H](C)C[C@H](C)/C=C/C=C/C=C/1C [Deforolimus(MK-8669)] | 0.574 ± 0.039 | 0.591 ± 0.02 | 0.548 ± 0.03 | 0.523 ± 0.041 |
